The list is not random: actives were taken first. Their share in the collection is about 3.1%.
LGR2 inh = Drosophila LGR2 receptor signaling inhibition. AID 720647. inhibition, % at 9.99 µM. HEK293 LGR2, CRE-luciferase, bursicon-stimulated, 4 h. actives 0.35% (n = 380,000);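 active = drop in luminescence signal, shown as inhibition above about 50% in the replicate tests, limit read from the data, passing the limit was not always enough; inconclusive = probably only some replicates passing the limit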;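 note: agonist challenge used bursicon conditioned medium at about half maximal strength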
EWS-Fli block = inhibitors of EWS/Fli oncoprotein transcriptional activity; A673 NR0B1-luciferase reporter, viability-normalised; inhibition, % at 12.6 µM; actives 0.67% (n = 350,000); AID 651661;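 active = mean inhibition of at least 50% after viability correction, with every replicate also passing that limit; inconclusive = mean reaches 50% but only one of two replicates passes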;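 note: firefly luciferase signal divided by Alamar Blue viability fluorescence both relative to DMSO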
TWEAK-Fn14 inh = TWEAK-Fn14 signaling inhibition | TWEAK-stimulated Fn14 reporter cells, luciferase luminescence, 8 h | AID 1159606 | inhibition, % at 10 µM | actives 2% (n = 360,000); in the data active = inhibition above about 50%
EBV LMP1 NFkB = inhibitors of Epstein-Barr LMP1-induced NF-kappaB reporter | LMP1-induced NF-kappaB luciferase reporter cells, luminescence | inhibition, % at 12.5 µM | actives 0.69% (n = 350,000) | AID 504558; in the data active = inhibition above about 41%; inconclusive = no clear call, values can overlap the other calls;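 note: 0% = neutral control wells and 100% = reference inhibitor control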
PAX8 inh HTS = PAX8 transcriptional activity inhibition; RMG-I TPO-luciferase reporter, SteadyGlo, 24 h; inhibition, % at 12.6 µM; actives 1.2% (n = 360,000); AID 652154;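 active = mean replicate inhibition at least 60% with every replicate also reaching 60%; inconclusive = only one of the two criteria is met; inactive = mean below 60% and not all replicates reaching 60%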;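 note: luciferase light reporting Pax8 driven TPO promoter activity; plate controls were median of neutral control wells for no effect and mitoxantrone controls for full effect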
TROY signal inh = blocks TROY-dependent signaling in reporter cells; Q293 LMP1-TROYcd NF-kB luciferase reporter, 4 h; inhibition, % at 10 µM; actives 0.98% (n = 360,000); AID 1347056;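 active = compounds whose plate-normalised and pattern-corrected inhibition of the luciferase reporter signal at the single screening dose is 50% or more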
* marks the source's active call; other numbers are inactive results; ? = inconclusive; · = no result shown; ! = repeats disagree.

SMILES	LGR2 inh	EWS-Fli block	TWEAK-Fn14 inh	EBV LMP1 NFkB	PAX8 inh HTS	TROY signal inh
CCN1/C(=C/c2ccc3cc(C)ccc3[n+]2CC)Sc2ccc3sccc3c21	·	·	32	21	·	29
O=C(Nc1ccc([N+](=O)[O-])cc1)Nc1ccc(N2CCOCC2)c2nonc12	67*	12	6	20	-15	69*
O=C(Nc1ccc(F)cc1)N1C[C@@H]2[C@H](c3ccccc31)[C@@H](CO)N2C(=O)Cc1cccnc1	-9	-3	·	·	-12	·
O=C(Nc1ccc2c(c1)OCCO2)c1ccco1	8	-14	61*	23	·	38
CCC(=O)N(C)C[C@@H]1Oc2ncc(C#Cc3ccccc3)cc2C(=O)N([C@H](C)CO)C[C@@H]1C	-9	-7	·	·	·	·
COc1ccc(NC(=O)N2CCCC(c3nc(-c4ccc(C(C)C)cc4)no3)C2)cc1 (stereo not drawn)	·	·	59*	-25	·	69*
Cc1ccc(S(=O)(=O)Nc2ccc3c(c2)C(=O)N([C@@H](C)CO)C[C@@H](C)[C@@H](CN(C)C)OCCCC[C@H](C)O3)cc1	-5	-7	·	·	87*	·
Nc1nc(Sc2ccc([N+](=O)[O-])c3nonc23)c2[nH]cnc2n1	·	27	32	3	97*	-7
O=C(CN1CCOCC1)OCCCC1CCCCC1	·	·	-4	7	-1	-14
CCOC(=O)c1sc(NC(=O)c2cc(-c3ccc(C)cc3)nc3ccccc23)c(C#N)c1C	·	·	62*	5	·	49
Cc1ccc(S(=O)(=O)Nc2ccc3c(c2)C(=O)N([C@H](C)CO)C[C@H](C)[C@@H](CN(C)S(=O)(=O)c2ccc(C)cc2)OCCCC[C@H](C)O3)cc1	-2	7	·	·	83*	·
CCN(CC)C(=O)CNC(=O)c1nn(-c2ccc(OC)c(Cl)c2)c(=O)c2ccccc12	-15	5	8	7	-7	1
O=C(N/N=C\c1c(O)ccc2ccccc12)c1ccc(Cn2cccn2)o1	5	·	-24	25	67*	6
COc1ccc(S(=O)(=O)N[C@@H]2CC[C@H](CC(=O)NCc3ccccc3F)O[C@H]2CO)cc1	2	6	·	·	-1	·
COc1cc(/C=C2\SC(=S)N(CCC(=O)N3CCCCC3)C2=O)cc(OC)c1OC	42	4	34	7	100*	27
CCC(=O)NC(c1ccccc1OC)c1ccc2cccnc2c1O (stereo not drawn)	·	·	16	65*	·	7
CN(C)S(=O)(=O)c1cccc(C(=O)OCC(=O)c2c(N)n(C)c(=O)n(C)c2=O)c1	-7	1	0	0	7	10
O=C(Nc1ccc(F)cc1)C(c1cc2ccccc2o1)N1CCN(c2cccc(C(F)(F)F)n2)CC1 (stereo not drawn)	-8	19	·	·	-10	·
O=C(C[C@@H]1CC[C@H]2[C@@H](COC[C@H](O)CN2Cc2cc(F)cc(F)c2)O1)NC1CCCC1	-5	-6	·	·	-5	·
Clc1ccc(-c2cn(-c3ccccc3)c3[n+]2CCS3)cc1	-29	8	1	-6	10	-17
CCOC(=O)c1cc([N+](=O)[O-])sc1NC(=O)c1ccc(S(=O)(=O)N2CC3(C)CC2CC(C)(C)C3)cc1 (stereo not drawn)	·	9	10	46*	27	13
O=C(NCc1nc2ccccc2[nH]1)C1=C[C@@H](c2ccc(Br)cc2)C[C@@H](OCc2ccc(CO)cc2)O1	7	15	22	3	85*!	11
CC(C)(C)c1nnc(NC(=O)CCS(=O)(=O)Cc2ccccc2)s1	3	-6	-2	-4	84*	9
CCNC(=O)C[C@H]1CC[C@H](NC(=O)C2CC2)[C@@H](CO)O1	-1	-1	·	·	26	·
COc1ccc2c(c1)-c1c(ssc1=S)C(C)(C)N2	·	·	92*	45*	·	50*
SMILES	LGR2 inh	EWS-Fli block	TWEAK-Fn14 inh	EBV LMP1 NFkB	PAX8 inh HTS	TROY signal inh
C=CCN1C(=O)N(CC=C)c2cccc3cccc1c23	9	-12	14	0	1	66*
CCC(=O)N(C)C[C@@H]1Oc2ncc(-c3ccccc3C)cc2C(=O)N([C@H](C)CO)C[C@@H]1C	9	-18	·	·	·	·
CCOC(=O)c1c(NC(=O)c2ccco2)n(C2CCCCC2)c2nc3ccccc3nc12	·	·	88*	-7	·	71*
O=C1C(=O)c2c(ccc3ccccc23)-c2ccccc21	15	14	101*	59*	13	43
Cc1nnnn1/C(=C\c1ccccc1)C(=O)OCC(=O)NC(C)(C)C	21	·	50*	4	·	21
CCn1cc(C(=O)NCc2ccncc2)c(=O)c2cc(F)c(N3CCN(C(=O)c4ccco4)CC3)cc21	·	13	10	·	16	-3
CCCC#Cc1ccc2c(c1)[C@@H]1[C@@H](CCN1S(=O)(=O)c1cccc(F)c1)[C@@H](CO)N2C	3	14	·	·	67*	·
O=S(=O)(c1ccc(NC(=S)NCCC(c2ccccc2)c2ccccc2)cc1)N1CCOCC1	14	·	56*	-7	25	39
Cc1nn(-c2ccccn2)c2c1C(c1ccccc1Cl)C1=C(N2)c2ccccc2C1=O (stereo not drawn)	-3	·	50*	10	-15	16
O=c1oc2ccccc2cc1-c1csc(NN=C2CCCCC2)n1	·	·	31	-20	·	17
Cc1ccc(S(=O)(=O)N(C)C[C@H]2Oc3c(NS(=O)(=O)c4cn(C)cn4)cccc3C(=O)N([C@@H](C)CO)C[C@@H]2C)cc1	-7	-3	·	·	-1	·
Cc1cccc2sc(NNC(=O)c3ccc(S(=O)(=O)N4CCCC(C)C4)cc3)nc12 (stereo not drawn)	43	17	63*	8	·	46
C[C@@H]1CCCCO[C@@H](CN(C)C)[C@H](C)CN([C@H](C)CO)C(=O)c2cc(NC(=O)c3ccncc3)ccc2O1	-1	-5	·	·	-13	·
CC1CCN(CCc2nc3cc(NS(=O)(=O)c4ccccc4)ccc3n2C)CC1	·	·	21	-1	93*	11
C[C@H](CO)N1C[C@H](C)[C@@H](CN(C)Cc2ccc(Oc3ccccc3)cc2)Oc2ccc(NC(=O)NC3CCCCC3)cc2CC1=O	10	19	·	·	42	·
Cc1ccccc1C(=O)Nc1ccc(-c2nc3ccc(C(=O)c4ccccc4)cc3[nH]2)cc1	12	·	70*	1	·	·
C[C@H](CO)N1C[C@H](C)[C@H](CN(C)C(=O)Nc2cccc3ccccc23)Oc2c(NS(=O)(=O)c3ccccc3)cccc2C1=O	-3	6	·	·	5	·
CO[C@H]1CN(C)C(=O)c2ccc(NC(=O)C3CCCC3)cc2OC[C@@H](C)N(CC2CC2)C[C@H]1C	1	1	·	·	-7	·
CCOC(=O)C1(CCOc2ccccc2)CCN(Cc2cccc(OCCO)c2)CC1	-9	32	-1	-1	-13	51*

Screening results deposited in PubChem BioAssay by several laboratories.
